About 79,000 compounds went through this panel and 15% of them were active in at least one assay; those are over-represented in the sample as a whole. Calls of active or inactive are those of the source. Cut-off read from the data, not from the text of the source: active = growth inhibition above about 70%; inactive = the rest. *1 amine or outer side, *2 acyl side, *3 side chain or, on linkers, in order; H or OH if unused. Where a SMILES comes first, the peptide text is derived from it. The star is where a group is joined. γGlu = O=C(O)[CH](CCC(=O)[*:2])N[*:1]; NHOH = ON*
Columns and labels:
[1] = NCI Yeast Anticancer Drug Screen. Data for the rad50 strain (AID 155);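 note: 0% = growth of vehicle-only cultures of the same strain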; details: S. cerevisiae rad50 strain growth inhibition; at 50.0 µM; stronger effect = higher value
Procedure, shortened: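 Genetically altered yeast (DNA repair pathway); compound treatment; growth inhibition vs vehicle ctrl.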

[2] = NCI Yeast Anticancer Drug Screen. Data for the mec2-1 strain (AID 157); details: S. cerevisiae mec2-1 strain, at 50.0 µM, stronger effect = higher value
Procedure, shortened: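 Mutant yeast (mec2-1) grown with compound; growth inhibition relative to vehicle control reported.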

[3] = NCI Yeast Anticancer Drug Screen. Data for the sgs1 mgt1 strain (AID 161);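 note: 0% = growth of cultures given vehicle only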; details: S. cerevisiae sgs1 mgt1 strain, at 50.0 µM, stronger effect = higher value
Procedure, shortened: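 This yeast growth screen uses a strain with defined DNA-repair lesions; compound-treated growth is compared with vehicle-treated growth.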

[4] = NCI Yeast Anticancer Drug Screen. Data for the cln2 rad14 strain (AID 165);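 note: 0% = growth equal to vehicle treated cultures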; details: S. cerevisiae cln2 rad14 strain, at 50.0 µM, stronger effect = higher value
Procedure, shortened: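 Readout is yeast growth inhibition versus vehicle-treated controls, using a strain with cln2 and rad14 alterations exposed to compound.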

[5] = NCI Yeast Anticancer Drug Screen. Data for the bub3 strain (AID 167); details: S. cerevisiae bub3 mutant strain, at 50.0 µM, stronger effect = higher value
Procedure, shortened: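 Yeast carrying a defined mutation is treated with each compound, and growth is compared with that of vehicle-exposed cells to give inhibition.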

[6] = NCI Yeast Anticancer Drug Screen. Data for the mlh1 rad18 strain (AID 175); details: S. cerevisiae mlh1 rad18 strain growth inhibition; at 50.0 µM; stronger effect = higher value
Procedure, shortened: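 Genetically defined yeast (DNA repair-deficient) exposed to compounds; growth inhibition determined relative to vehicle.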

Measured: growth inhibition

C/C=C/C(=O)OCCC#N
inactive: [1] -27.1% | [2] -2.3% | [3] 3.7% | [4] 14.7% | [5] -17.1% | [6] -8.85%

Fc1ccc(C(c2ccc(F)cc2)C(F)(F)F)cc1
inactive: [1] 8.65% | [2] -20.3% | [3] 24.9% | [4] 10.8% | [5] 13.7% | [6] 13.4%

NNCCSC1CCCCC1
inactive: [1] 8.9% | [2] 22.1% | [3] 15.3% | [4] -63.1% | [5] -17% | [6] 2.8%

CCC/C=N\NS(=O)(=O)c1ccc(NC(C)=O)cc1
inactive: [1] 4.65% | [2] -28.4% | [3] 11.6% | [4] 12.6% | [5] -43.7% | [6] 27.2%

O=C1CC2CCC(C1)S2=O (centres undefined)
inactive: [1] 19.6% | [2] -10.5% | [3] 17.5% | [4] 23% | [5] 12.8% | [6] 18.5%

COc1c2c(cc3c(CCc4ccccc4)cc(=O)oc13)CCC(C)(C)O2
inactive: [1] -5.95% | [2] -22.8% | [3] -6.5% | [4] 15.4% | [5] -5.75% | [6] -27.3%

O=c1nc(NCCc2c[nH]c3ccccc23)ccn1C1OC(CO)C(O)C1O (centres undefined)
inactive: [1] 19.1% | [2] 4.5% | [3] 2.35% | [4] 15.1% | [5] -1.45% | [6] 7.25%

CC(C)C(NC(=O)CI)C(=O)Nc1ccc(C(=O)O)c(O)c1 (centres undefined)
inactive: [1] 24.2% | [2] 20.5% | [3] 5.7% | [4] -11.6% | [5] 7.1% | [6] 24.1%

COc1nc(OC)c2cnn(-c3ccc(Cl)cc3)c2n1
inactive: [1] -10.5% | [2] -4.6% | [3] -6.45% | [4] -3% | [5] 3.7% | [6] -7.35%

N#CC(N)=NC1CCC(C2CCC(O)CC2)CC1 (centres undefined)
inactive: [1] 6.65% | [2] 2.4% | [3] -6.25% | [4] -1.3% | [5] 16.1% | [6] 10.7%

O=C(NC1CC12c1ccccc1-c1ccccc12)Oc1ccc2ccccc2c1 (centres undefined)
inactive: [1] 68.4% | [2] 18.8% | [3] 60.9% | [4] 45.8% | [5] 55.2% | [6] 57.4%

COc1cc2ccc3c4cc5c(cc4cnc3c2cc1OC)OCO5
inactive: [1] -0.65% | [2] -3.45% | [3] -15.7% | [4] -25.9% | [5] -1.1% | [6] -16.7%

Cc1nc2cnc(N)nc2nc1C
inactive: [1] -6.85% | [2] -16.9% | [3] -3.65% | [4] -40.4% | [5] 0.8% | [6] 0.75%

Cn1c(COc2ccc(/C=N\NC(=O)c3ccc(C(=O)N/N=C/c4ccc(OCc5c[n+]6ccccc6n5C)cc4)cc3)cc2)c[n+]2ccccc12
inactive: [1] -5% | [2] 3.5% | [3] -2.85% | [4] 26.7% | [5] 1.6% | [6] -36.8%

NC(CCC(=O)NC(CCC(=O)NO)C(=O)NCC(=O)O)C(=O)O (centres undefined) (γGlu-Glu(NHOH)-Gly-OH; configuration not given here)
inactive: [1] -29.5% | [2] -3.2% | [3] -11.6% | [4] 2.05% | [5] -4.85% | [6] -42.5%

COC(=O)c1nnn(-c2ccccc2C(C)C)c1C(=O)c1ccccc1
inactive: [1] 7% | [2] -8.85% | [3] -0.9% | [4] -5.75% | [5] -21.4% | [6] 24.5%

Cc1cc(C)c(CN(C)C)c(CC(O)c2ccccc2)c1 (centres undefined)
inactive: [1] 10.8% | [2] -5.95% | [3] 7.4% | [4] -15% | [5] 3.45% | [6] -1.95%

N#C/C(c1nc2ccccc2[nH]1)=c1\s/c(=C(/N)O)c(=N)n1-c1ccccc1
inactive: [1] -31.6% | [2] -26% | [3] -32.4% | [4] -30.1% | [5] -34.1% | [6] -47.6%

CC(=O)c1cccc(C(C)=O)c1N=Cc1ccc(Cl)cc1
inactive: [1] -30.3% | [2] -27.9% | [3] -26.4% | [4] -11.8% | [5] -18.1% | [6] -18.9%

Reference: PubChem BioAssay (NCI)
